According to PMC11006913:
Residue numbers refer to the chain shown, from its start.

What was measured:
Assay in all cases: PBM; 200 nM protein, PBS
Conditions in all cases: dsDNA, one strand shown
[1] = molecular target: HOXB4 (Homo sapiens, UniProt P17483 148-234)
[2] = molecular target: HOXB4 (Homo sapiens, UniProt P17483 148-234, V174I)
[3] = molecular target: HOXD13 (Homo sapiens, UniProt P35453 263-343, T313R)
[4] = molecular target: SHOX (Homo sapiens, UniProt O15266 103-189)
[5] = molecular target: CRX (Homo sapiens, UniProt O43186 26-111, R41L)
Sequence of CRX (Homo sapiens, UniProt O43186 26-111, R41L) (O43186 26-111 R41L): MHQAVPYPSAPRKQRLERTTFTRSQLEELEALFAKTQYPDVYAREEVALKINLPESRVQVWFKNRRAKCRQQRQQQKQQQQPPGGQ

[6] = molecular target: T1, PAX4 (Homo sapiens, UniProt O43316 9-242, F177V)
T1 sequence: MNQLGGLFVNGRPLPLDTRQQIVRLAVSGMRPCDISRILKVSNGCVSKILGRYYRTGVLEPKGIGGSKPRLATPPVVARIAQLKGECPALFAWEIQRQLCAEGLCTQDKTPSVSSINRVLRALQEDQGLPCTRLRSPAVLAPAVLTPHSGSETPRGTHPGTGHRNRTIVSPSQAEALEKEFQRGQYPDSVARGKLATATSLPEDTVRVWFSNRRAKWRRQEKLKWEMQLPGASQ

[7] = molecular target: T2, PAX4 (Homo sapiens, UniProt O43316 9-242, F177Y)
T2 sequence: T1 sequence with V169Y

[8] = molecular target: PROP1 (Homo sapiens, UniProt O75360 56-141)
Sequence of PROP1 (Homo sapiens, UniProt O75360 56-141) (O75360 56-141): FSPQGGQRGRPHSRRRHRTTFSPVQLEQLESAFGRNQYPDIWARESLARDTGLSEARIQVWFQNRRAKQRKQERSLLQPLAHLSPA

[9] = molecular target: PROP1 (Homo sapiens, UniProt O75360 56-141, R99H)
Sequence of PROP1 (Homo sapiens, UniProt O75360 56-141, R99H) (O75360 56-141 R99H): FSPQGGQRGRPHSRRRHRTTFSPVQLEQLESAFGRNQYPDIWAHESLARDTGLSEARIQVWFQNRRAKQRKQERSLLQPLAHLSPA

[10] = molecular target: PROP1 (Homo sapiens, UniProt O75360 56-141, F88S)
Sequence of PROP1 (Homo sapiens, UniProt O75360 56-141, F88S) (O75360 56-141 F88S): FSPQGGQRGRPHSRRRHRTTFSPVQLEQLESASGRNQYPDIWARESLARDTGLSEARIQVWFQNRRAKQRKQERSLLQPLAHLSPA

[11] = molecular target: T3, VENTX (Homo sapiens, UniProt O95231 78-163, R121Q)
T3 sequence: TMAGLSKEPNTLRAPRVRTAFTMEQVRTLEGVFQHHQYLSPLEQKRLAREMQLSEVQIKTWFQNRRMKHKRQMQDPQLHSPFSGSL

[12] = molecular target: HOXB9 (Homo sapiens, UniProt P17482 171-250, T197M)
Sequence of HOXB9 (Homo sapiens, UniProt P17482 171-250, T197M) (P17482 171-250 T197M): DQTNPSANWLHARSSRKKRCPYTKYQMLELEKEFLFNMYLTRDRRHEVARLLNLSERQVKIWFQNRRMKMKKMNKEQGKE

[13] = molecular target: T4, VENTX (Homo sapiens, UniProt O95231 78-163)
T4 sequence: T3 sequence with Q44R

[14] = molecular target: T5, VENTX (Homo sapiens, UniProt O95231 78-163, Y115F)
T5 sequence: T3 sequence with Y38F, Q44R

[15] = molecular target: HOXB9 (Homo sapiens, UniProt P17482 171-250)
Sequence of HOXB9 (Homo sapiens, UniProt P17482 171-250) (P17482 171-250): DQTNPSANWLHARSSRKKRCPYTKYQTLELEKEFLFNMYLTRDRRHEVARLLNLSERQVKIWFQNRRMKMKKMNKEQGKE

[16] = molecular target: SHOX (Homo sapiens, UniProt O15266 103-189, R173C)
Sequence of SHOX (Homo sapiens, UniProt O15266 103-189, R173C) (O15266 103-189 R173C): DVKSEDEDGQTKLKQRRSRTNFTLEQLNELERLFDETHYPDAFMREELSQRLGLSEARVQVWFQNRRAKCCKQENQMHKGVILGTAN

[17] = molecular target: HOXB9 (Homo sapiens, UniProt P17482 171-250, R186Q)
Sequence of HOXB9 (Homo sapiens, UniProt P17482 171-250, R186Q) (P17482 171-250 R186Q): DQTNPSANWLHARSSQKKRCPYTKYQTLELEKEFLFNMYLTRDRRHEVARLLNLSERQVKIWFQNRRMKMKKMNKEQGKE

[18] = molecular target: CRX (Homo sapiens, UniProt O43186 26-111)
Sequence of CRX (Homo sapiens, UniProt O43186 26-111) (O43186 26-111): as the sequence (O43186 26-111 R41L) above, with L16R counted along it

[19] = molecular target: HOXA7 (Homo sapiens, UniProt P31268 116-202)
Sequence of HOXA7 (Homo sapiens, UniProt P31268 116-202) (P31268 116-202): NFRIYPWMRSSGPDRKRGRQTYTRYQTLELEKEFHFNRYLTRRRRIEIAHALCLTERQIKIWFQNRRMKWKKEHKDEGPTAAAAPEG

[20] = molecular target: CRX (Homo sapiens, UniProt O43186 26-111, E42D)
Sequence of CRX (Homo sapiens, UniProt O43186 26-111, E42D) (O43186 26-111 E42D): as the sequence (O43186 26-111 R41L) above, with L16R, E17D counted along it

[21] = molecular target: MSX2 (Homo sapiens, UniProt P35548 130-214, R199I)
Sequence of MSX2 (Homo sapiens, UniProt P35548 130-214, R199I) (P35548 130-214 R199I): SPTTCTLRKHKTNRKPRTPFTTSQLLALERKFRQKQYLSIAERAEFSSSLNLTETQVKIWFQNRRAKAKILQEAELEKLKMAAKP

[22] = molecular target: MSX2 (Homo sapiens, UniProt P35548 130-214)
Sequence of MSX2 (Homo sapiens, UniProt P35548 130-214) (P35548 130-214): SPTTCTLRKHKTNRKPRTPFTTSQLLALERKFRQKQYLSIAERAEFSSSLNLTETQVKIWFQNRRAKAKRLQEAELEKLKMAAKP

[23] = molecular target: MSX2 (Homo sapiens, UniProt P35548 130-214, F161Y)
Sequence of MSX2 (Homo sapiens, UniProt P35548 130-214, F161Y) (P35548 130-214 F161Y): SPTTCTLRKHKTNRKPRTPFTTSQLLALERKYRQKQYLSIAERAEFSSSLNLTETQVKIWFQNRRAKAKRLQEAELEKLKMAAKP

[24] = molecular target: HOXA7 (Homo sapiens, UniProt P31268 116-202, W177C)
Sequence of HOXA7 (Homo sapiens, UniProt P31268 116-202, W177C) (P31268 116-202 W177C): as the sequence (P31268 116-202) above, with W62C counted along it

[25] = molecular target: NKX3-2 (Homo sapiens, UniProt P78367 192-278, P234S)
Sequence of NKX3-2 (Homo sapiens, UniProt P78367 192-278, P234S) (P78367 192-278 P234S): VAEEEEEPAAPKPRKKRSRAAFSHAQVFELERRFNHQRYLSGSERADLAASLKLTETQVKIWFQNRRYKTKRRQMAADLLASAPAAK

[26] = molecular target: NKX3-2 (Homo sapiens, UniProt P78367 192-278)
Sequence of NKX3-2 (Homo sapiens, UniProt P78367 192-278) (P78367 192-278): as the sequence (P78367 192-278 P234S) above, with S43P counted along it

[27] = molecular target: HOXA4 (Homo sapiens, UniProt Q00056 201-287, W262R)
Sequence of HOXA4 (Homo sapiens, UniProt Q00056 201-287, W262R) (Q00056 201-287 W262R): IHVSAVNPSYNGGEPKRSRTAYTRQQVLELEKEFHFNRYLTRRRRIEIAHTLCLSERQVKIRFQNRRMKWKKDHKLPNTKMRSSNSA

[28] = molecular target: HOXA4 (Homo sapiens, UniProt Q00056 201-287)
Sequence of HOXA4 (Homo sapiens, UniProt Q00056 201-287) (Q00056 201-287): as the sequence (Q00056 201-287 W262R) above, with R62W counted along it

[29] = molecular target: HOXA4 (Homo sapiens, UniProt Q00056 201-287, W262F)
Sequence of HOXA4 (Homo sapiens, UniProt Q00056 201-287, W262F) (Q00056 201-287 W262F): as the sequence (Q00056 201-287 W262R) above, with R62F counted along it

[30] = molecular target: HOXD13 (Homo sapiens, UniProt P35453 263-343)
Sequence of HOXD13 (Homo sapiens, UniProt P35453 263-343) (P35453 263-343): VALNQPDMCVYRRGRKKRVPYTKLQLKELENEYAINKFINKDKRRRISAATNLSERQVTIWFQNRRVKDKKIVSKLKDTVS

[31] = molecular target: HOXD13 (Homo sapiens, UniProt P35453 263-343, T313A)
Sequence of HOXD13 (Homo sapiens, UniProt P35453 263-343, T313A) (P35453 263-343 T313A): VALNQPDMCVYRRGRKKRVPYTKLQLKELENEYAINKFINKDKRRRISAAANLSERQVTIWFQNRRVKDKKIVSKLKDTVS

[32] = molecular target: HOXB6 (Homo sapiens, UniProt P17509 132-218, K202E)
Sequence of HOXB6 (Homo sapiens, UniProt P17509 132-218, K202E) (P17509 132-218 K202E): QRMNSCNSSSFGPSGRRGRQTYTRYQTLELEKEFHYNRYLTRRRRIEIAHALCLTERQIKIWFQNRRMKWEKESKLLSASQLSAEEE

[33] = molecular target: HOXB6 (Homo sapiens, UniProt P17509 132-218)
Sequence of HOXB6 (Homo sapiens, UniProt P17509 132-218) (P17509 132-218): as the sequence (P17509 132-218 K202E) above, with E71K counted along it

[34] = molecular target: HOXA2 (Homo sapiens, UniProt O43364 129-215, R185T)
Sequence of HOXA2 (Homo sapiens, UniProt O43364 129-215, R185T) (O43364 129-215 R185T): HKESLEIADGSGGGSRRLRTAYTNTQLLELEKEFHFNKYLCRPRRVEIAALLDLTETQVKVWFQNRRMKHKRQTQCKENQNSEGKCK

[35] = molecular target: ALX3 (Homo sapiens, UniProt O95076 139-225, N203Q)
Sequence of ALX3 (Homo sapiens, UniProt O95076 139-225, N203Q) (O95076 139-225 N203Q): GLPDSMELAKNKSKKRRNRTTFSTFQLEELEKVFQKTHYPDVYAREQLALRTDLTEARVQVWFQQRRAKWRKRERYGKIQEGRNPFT

[36] = molecular target: HOXA2 (Homo sapiens, UniProt O43364 129-215, R185K)
Sequence of HOXA2 (Homo sapiens, UniProt O43364 129-215, R185K) (O43364 129-215 R185K): as the sequence (O43364 129-215 R185T) above, with T57K counted along it

[37] = molecular target: ALX3 (Homo sapiens, UniProt O95076 139-225)
Sequence of ALX3 (Homo sapiens, UniProt O95076 139-225) (O95076 139-225): as the sequence (O95076 139-225 N203Q) above, with Q65N counted along it

[38] = molecular target: VAX1 (Homo sapiens, UniProt Q5SQQ9 86-172)
Sequence of VAX1 (Homo sapiens, UniProt Q5SQQ9 86-172) (Q5SQQ9 86-172): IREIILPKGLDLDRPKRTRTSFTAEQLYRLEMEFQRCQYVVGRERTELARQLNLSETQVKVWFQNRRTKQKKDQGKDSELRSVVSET

[39] = molecular target: ALX3 (Homo sapiens, UniProt O95076 139-225, L168Q)
Sequence of ALX3 (Homo sapiens, UniProt O95076 139-225, L168Q) (O95076 139-225 L168Q): as the sequence (O95076 139-225 N203Q) above, with L30Q, Q65N counted along it

[40] = molecular target: ALX3 (Homo sapiens, UniProt O95076 139-225, L168V)
Sequence of ALX3 (Homo sapiens, UniProt O95076 139-225, L168V) (O95076 139-225 L168V): as the sequence (O95076 139-225 N203Q) above, with L30V, Q65N counted along it

[41] = molecular target: VAX1 (Homo sapiens, UniProt Q5SQQ9 86-172, T142I)
Sequence of VAX1 (Homo sapiens, UniProt Q5SQQ9 86-172, T142I) (Q5SQQ9 86-172 T142I): as the sequence (Q5SQQ9 86-172) above, with T57I counted along it

[42] = molecular target: HOXA2 (Homo sapiens, UniProt O43364 129-215, Y150S)
Sequence of HOXA2 (Homo sapiens, UniProt O43364 129-215, Y150S) (O43364 129-215 Y150S): as the sequence (O43364 129-215 R185T) above, with Y22S, T57R counted along it

[43] = molecular target: ALX3 (Homo sapiens, UniProt O95076 139-225, N203S)
Sequence of ALX3 (Homo sapiens, UniProt O95076 139-225, N203S) (O95076 139-225 N203S): as the sequence (O95076 139-225 N203Q) above, with Q65S counted along it

[44] = molecular target: HOXA2 (Homo sapiens, UniProt O43364 129-215)
Sequence of HOXA2 (Homo sapiens, UniProt O43364 129-215) (O43364 129-215): as the sequence (O43364 129-215 R185T) above, with T57R counted along it

[45] = molecular target: VAX1 (Homo sapiens, UniProt Q5SQQ9 86-172, K157R)
Sequence of VAX1 (Homo sapiens, UniProt Q5SQQ9 86-172, K157R) (Q5SQQ9 86-172 K157R): as the sequence (Q5SQQ9 86-172) above, with K72R counted along it

Sequence of SHOX (Homo sapiens, UniProt O15266 103-189) (O15266 103-189): as the sequence (O15266 103-189 R173C) above, with C71R counted along it
Sequence of HOXB4 (Homo sapiens, UniProt P17483 148-234) (P17483 148-234): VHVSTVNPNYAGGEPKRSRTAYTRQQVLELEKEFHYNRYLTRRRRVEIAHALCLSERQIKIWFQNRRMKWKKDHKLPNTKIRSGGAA
Sequence of HOXD13 (Homo sapiens, UniProt P35453 263-343, T313R) (P35453 263-343 T313R): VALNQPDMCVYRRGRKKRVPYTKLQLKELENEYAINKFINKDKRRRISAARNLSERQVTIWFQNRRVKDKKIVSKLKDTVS
Sequence of HOXB4 (Homo sapiens, UniProt P17483 148-234, V174I) (P17483 148-234 V174I): as the sequence (P17483 148-234) above, with V27I counted along it

With AATATAAA the binding signal [1] was 10.6 upbm affinity estimate (log intensity, higher = more binding, comparable within an allelic series), the binding signal [2] was 10.7 upbm affinity estimate (log intensity, higher = more binding, comparable within an allelic series) and the binding signal [3] was 10.7 upbm affinity estimate (log intensity, higher = more binding, comparable within an allelic series).

In the case of TAACGACA, the binding signal [4] is reported as 8.33 upbm affinity estimate (log intensity, higher = more binding, comparable within an allelic series).

In the case of AGCATTAG, the binding signal [1] is reported as 10.5 upbm affinity estimate (log intensity, higher = more binding, comparable within an allelic series), the binding signal [2] is reported as 10.7 upbm affinity estimate (log intensity, higher = more binding, comparable within an allelic series) and the binding signal [5] is reported as 10.1 upbm affinity estimate (log intensity, higher = more binding, comparable within an allelic series).

For GATTATTA, the binding signal [1] was 12.9 upbm affinity estimate (log intensity, higher = more binding, comparable within an allelic series), the binding signal [2] was 13.5 upbm affinity estimate (log intensity, higher = more binding, comparable within an allelic series) and the binding signal [6] was 10.6 upbm affinity estimate (log intensity, higher = more binding, comparable within an allelic series). The binding signal [7] was 11 upbm affinity estimate (log intensity, higher = more binding, comparable within an allelic series).

With CATATGGG the binding signal [4] was 7.77 upbm affinity estimate (log intensity, higher = more binding, comparable within an allelic series).

In the case of GCCTCTCC, the binding signal [1] is reported as 7.31 upbm affinity estimate (log intensity, higher = more binding, comparable within an allelic series), the binding signal [2] is reported as 7.24 upbm affinity estimate (log intensity, higher = more binding, comparable within an allelic series) and the binding signal [8] is reported as 6.75 upbm affinity estimate (log intensity, higher = more binding, comparable within an allelic series). The binding signal [9] was 6.63 upbm affinity estimate (log intensity, higher = more binding, comparable within an allelic series) and the binding signal [10] was 6.67 upbm affinity estimate (log intensity, higher = more binding, comparable within an allelic series).

For CCGCATCC, the binding signal [4] was 7.26 upbm affinity estimate (log intensity, higher = more binding, comparable within an allelic series), the binding signal [11] was 8.27 upbm affinity estimate (log intensity, higher = more binding, comparable within an allelic series) and the binding signal [12] was 8.5 upbm affinity estimate (log intensity, higher = more binding, comparable within an allelic series). For the same sequence, the binding signal [13] was 8.44 upbm affinity estimate (log intensity, higher = more binding, comparable within an allelic series), the binding signal [14] was 8.27 upbm affinity estimate (log intensity, higher = more binding, comparable within an allelic series) and the binding signal [15] was 8.49 upbm affinity estimate (log intensity, higher = more binding, comparable within an allelic series). The binding signal [16] was 7.23 upbm affinity estimate (log intensity, higher = more binding, comparable within an allelic series), the binding signal [8] was 6.85 upbm affinity estimate (log intensity, higher = more binding, comparable within an allelic series) and the binding signal [9] was 6.89 upbm affinity estimate (log intensity, higher = more binding, comparable within an allelic series). The binding signal [17] was 8.51 upbm affinity estimate (log intensity, higher = more binding, comparable within an allelic series) and the binding signal [10] was 6.67 upbm affinity estimate (log intensity, higher = more binding, comparable within an allelic series).

For GAATTACA, the binding signal [4] was 9.41 upbm affinity estimate (log intensity, higher = more binding, comparable within an allelic series).

With GCCTCGCC the binding signal [4] was 7.06 upbm affinity estimate (log intensity, higher = more binding, comparable within an allelic series), the binding signal [18] was 8.26 upbm affinity estimate (log intensity, higher = more binding, comparable within an allelic series) and the binding signal [19] was 8.38 upbm affinity estimate (log intensity, higher = more binding, comparable within an allelic series). For the same sequence, the binding signal [20] was 8.29 upbm affinity estimate (log intensity, higher = more binding, comparable within an allelic series), the binding signal [21] was 9.34 upbm affinity estimate (log intensity, higher = more binding, comparable within an allelic series) and the binding signal [16] was 7.02 upbm affinity estimate (log intensity, higher = more binding, comparable within an allelic series). The binding signal [22] was 9.36 upbm affinity estimate (log intensity, higher = more binding, comparable within an allelic series), the binding signal [23] was 9.46 upbm affinity estimate (log intensity, higher = more binding, comparable within an allelic series) and the binding signal [24] was 8.26 upbm affinity estimate (log intensity, higher = more binding, comparable within an allelic series). The binding signal [25] was 10.6 upbm affinity estimate (log intensity, higher = more binding, comparable within an allelic series), the binding signal [5] was 8.24 upbm affinity estimate (log intensity, higher = more binding, comparable within an allelic series) and the binding signal [26] was 10.4 upbm affinity estimate (log intensity, higher = more binding, comparable within an allelic series).

For AATAACGC, the binding signal [4] was 8.74 upbm affinity estimate (log intensity, higher = more binding, comparable within an allelic series), the binding signal [27] was 10.2 upbm affinity estimate (log intensity, higher = more binding, comparable within an allelic series) and the binding signal [28] was 11.2 upbm affinity estimate (log intensity, higher = more binding, comparable within an allelic series). The binding signal [29] was 10.4 upbm affinity estimate (log intensity, higher = more binding, comparable within an allelic series).

For ATTATGCC, the binding signal [4] was 9.49 upbm affinity estimate (log intensity, higher = more binding, comparable within an allelic series).

With GGCGGGCA the binding signal [4] was 7.13 upbm affinity estimate (log intensity, higher = more binding, comparable within an allelic series), the binding signal [18] was 8.31 upbm affinity estimate (log intensity, higher = more binding, comparable within an allelic series) and the binding signal [20] was 8.21 upbm affinity estimate (log intensity, higher = more binding, comparable within an allelic series). For the same sequence, the binding signal [3] was 9.46 upbm affinity estimate (log intensity, higher = more binding, comparable within an allelic series), the binding signal [16] was 7.15 upbm affinity estimate (log intensity, higher = more binding, comparable within an allelic series) and the binding signal [30] was 9.45 upbm affinity estimate (log intensity, higher = more binding, comparable within an allelic series). For the same sequence, the binding signal [31] was 9.59 upbm affinity estimate (log intensity, higher = more binding, comparable within an allelic series) and the binding signal [5] was 8.39 upbm affinity estimate (log intensity, higher = more binding, comparable within an allelic series).

In the case of GCTCCGAC, the binding signal [4] is reported as 7.2 upbm affinity estimate (log intensity, higher = more binding, comparable within an allelic series), the binding signal [11] is reported as 8.1 upbm affinity estimate (log intensity, higher = more binding, comparable within an allelic series) and the binding signal [13] is reported as 8.29 upbm affinity estimate (log intensity, higher = more binding, comparable within an allelic series). The binding signal [14] was 8.19 upbm affinity estimate (log intensity, higher = more binding, comparable within an allelic series), the binding signal [32] was 9.12 upbm affinity estimate (log intensity, higher = more binding, comparable within an allelic series) and the binding signal [16] was 7.25 upbm affinity estimate (log intensity, higher = more binding, comparable within an allelic series). The binding signal [33] was 9.05 upbm affinity estimate (log intensity, higher = more binding, comparable within an allelic series).

In the case of CCCACGGC, the binding signal [4] is reported as 6.91 upbm affinity estimate (log intensity, higher = more binding, comparable within an allelic series), the binding signal [11] is reported as 7.88 upbm affinity estimate (log intensity, higher = more binding, comparable within an allelic series) and the binding signal [12] is reported as 8.38 upbm affinity estimate (log intensity, higher = more binding, comparable within an allelic series). For the same sequence, the binding signal [13] was 7.71 upbm affinity estimate (log intensity, higher = more binding, comparable within an allelic series), the binding signal [19] was 8.48 upbm affinity estimate (log intensity, higher = more binding, comparable within an allelic series) and the binding signal [14] was 7.87 upbm affinity estimate (log intensity, higher = more binding, comparable within an allelic series). For the same sequence, the binding signal [34] was 7.17 upbm affinity estimate (log intensity, higher = more binding, comparable within an allelic series), the binding signal [15] was 8.1 upbm affinity estimate (log intensity, higher = more binding, comparable within an allelic series) and the binding signal [35] was 7.69 upbm affinity estimate (log intensity, higher = more binding, comparable within an allelic series). For the same sequence, the binding signal [3] was 9.39 upbm affinity estimate (log intensity, higher = more binding, comparable within an allelic series), the binding signal [16] was 7.08 upbm affinity estimate (log intensity, higher = more binding, comparable within an allelic series) and the binding signal [36] was 10 upbm affinity estimate (log intensity, higher = more binding, comparable within an allelic series). The binding signal [30] was 9.4 upbm affinity estimate (log intensity, higher = more binding, comparable within an allelic series), the binding signal [37] was 7.64 upbm affinity estimate (log intensity, higher = more binding, comparable within an allelic series) and the binding signal [38] was 6.92 upbm affinity estimate (log intensity, higher = more binding, comparable within an allelic series). For the same sequence, the binding signal [39] was 7.79 upbm affinity estimate (log intensity, higher = more binding, comparable within an allelic series), the binding signal [31] was 9.58 upbm affinity estimate (log intensity, higher = more binding, comparable within an allelic series) and the binding signal [17] was 8.18 upbm affinity estimate (log intensity, higher = more binding, comparable within an allelic series). For the same sequence, the binding signal [40] was 7.77 upbm affinity estimate (log intensity, higher = more binding, comparable within an allelic series), the binding signal [41] was 6.93 upbm affinity estimate (log intensity, higher = more binding, comparable within an allelic series) and the binding signal [42] was 10.4 upbm affinity estimate (log intensity, higher = more binding, comparable within an allelic series). For the same sequence, the binding signal [24] was 8.45 upbm affinity estimate (log intensity, higher = more binding, comparable within an allelic series), the binding signal [43] was 7.71 upbm affinity estimate (log intensity, higher = more binding, comparable within an allelic series) and the binding signal [44] was 7.04 upbm affinity estimate (log intensity, higher = more binding, comparable within an allelic series). For the same sequence, the binding signal [45] was 6.78 upbm affinity estimate (log intensity, higher = more binding, comparable within an allelic series).
